Reference: the supplement of paper PMC5919970
Structures can show the parent of a compound that is named as a salt. The full ranking holds about 2,000 compounds; the median of “fractional viability relative to vehicle” is about 0.91, and the lowest 2% start at about 0.045. For the sample, the lowest values were picked, then their nearest neighbours and some compounds at random.

Test system: TYKNU
Test: fractional viability relative to vehicle; TYKNU is a high-grade serous ovarian cancer line; higher = less growth inhibition
Settings: 72 h
Method in brief: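 TYKNU control cells or lentiCRISPRv2 knockout derivatives were seeded at 500 cells per well into drug-stamped 384-well plates holding a ~2100-compound library at 2 or 10 μM, in duplicate. Cells were grown at 37 °C in 5% CO2 in RPMI 1640 with 10% FBS, and drug treatment lasted 72 h. Viability was read by Cell Titer Glo luminescence. Duplicate treatment wells were averaged and normalised to duplicate control wells from the same plate position.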

[1] = 2uM, genotype: DNM1L knockout (sgDNM1L #1)
[2] = 2uM, genotype: sgCTRLA1 (non-targeting control)
[3] = 10uM, genotype: DNM1L knockout (sgDNM1L #1)
[4] = 10uM, genotype: sgCTRLA1 (non-targeting control)

C[C@H](NC(=O)/C(C#N)=C/c1cccc(Br)n1)c1ccccc1
fractional viability [1]: 0.9
fractional viability [2]: 0.999
fractional viability [3]: 0.0615
fractional viability [4]: 0.0707

N#C/C(=C\c1ccc(O)c(O)c1)C(=O)NCc1ccccc1 [AG-490 (Tyrphostin B42)]
fractional viability [1]: 0.921
fractional viability [2]: 1.01
fractional viability [3]: 0.84
fractional viability [4]: 0.99

CCC[C@H](NC(=O)/C(C#N)=C/c1cccc(Br)n1)c1ccccc1 [Degrasyn (WP1130)]
fractional viability [1]: 0.0738
fractional viability [2]: 0.0639
fractional viability [3]: 0.0286
fractional viability [4]: 0.026

O=C(Nc1cccc(Cl)c1)Nc1ncc(CCNc2ncnc3ccsc23)s1 [SNS-314 Mesylate]
fractional viability [1]: 0.705
fractional viability [2]: 0.722
fractional viability [3]: 0.644
fractional viability [4]: 0.404

O=C(c1cncc(Br)c1)N1CCC(N2CCCC2)CC1
fractional viability [1]: 0.816
fractional viability [2]: 0.901
fractional viability [3]: 0.828
fractional viability [4]: 0.765

O=C(c1ccc(C(=O)N2CCC(N3CCCC3)CC2)c(Nc2ccccc2)c1)N1CCC(N2CCCC2)CC1
fractional viability [1]: 0.857
fractional viability [2]: 1
fractional viability [3]: 0.708
fractional viability [4]: 0.973

O=C(c1ccc(Nc2nccc(-c3cc4ccccc4s3)n2)cc1)N1CCC(N2CCCC2)CC1 [IKK-16 (IKK Inhibitor VII)]
fractional viability [1]: 0.942
fractional viability [2]: 0.839
fractional viability [3]: 0.0381
fractional viability [4]: 0.0277

NC[C@H](O)c1ccc(O)c(O)c1 [Noradrenaline bitartrate monohydrate]
fractional viability [1]: 0.847
fractional viability [2]: 0.96
fractional viability [3]: 0.592
fractional viability [4]: 0.84

O=C(/C=C/C=C/c1ccc2c(c1)OCO2)N1CCCCC1 [Piperine]
fractional viability [1]: 0.998
fractional viability [2]: 1.08
fractional viability [3]: 0.915
fractional viability [4]: 1.03

O=C(O)Cc1ccccc1Nc1c(Cl)cccc1Cl [Diclofenac Potassium]
fractional viability [1]: 1.17
fractional viability [2]: 1.13
fractional viability [3]: 0.876
fractional viability [4]: 1.07

O=C(O)Cc1ccccc1Nc1c(Cl)cccc1Cl [Diclofenac Sodium]
fractional viability [1]: 1.12
fractional viability [2]: 0.938
fractional viability [3]: 0.917
fractional viability [4]: 0.967

O=C(O)Cc1ccccc1Nc1c(Cl)cccc1Cl [Diclofenac Diethylamine]
fractional viability [1]: 1
fractional viability [2]: 1.03
fractional viability [3]: 0.893
fractional viability [4]: 1.14

CN(C)c1ccc(-c2nc3ncc(Cl)c(N4CCN(CC(=O)Nc5nccs5)CC4)c3[nH]2)cc1
fractional viability [1]: 1.15
fractional viability [2]: 0.937
fractional viability [3]: 0.395
fractional viability [4]: 0.714

O=C1c2c(O)cc(O)cc2OC(c2ccc(O)c(O)c2)C1O (stereo not given) [Taxifolin (Dihydroquercetin)]
fractional viability [1]: 1.04
fractional viability [2]: 1.15
fractional viability [3]: 0.951
fractional viability [4]: 1.06

COc1cccc(-c2cc(F)ccc2C2Cc3nc(N)nc(C)c3C(=O)N2)n1 (stereo not given)
fractional viability [1]: 0.241
fractional viability [2]: 0.191
fractional viability [3]: 0.227
fractional viability [4]: 0.201

COc1ccc(-c2cc3c(C)nc(N)nc3n([C@H]3CC[C@H](OCCO)CC3)c2=O)cn1
fractional viability [1]: 0.141
fractional viability [2]: 0.165
fractional viability [3]: 0.0585
fractional viability [4]: 0.0406

CCN1C[C@H](C)n2c(c(O)c3c(=O)n(Cc4ccc(F)c(Cl)c4)nc(C(=O)NC)c32)C1=O
fractional viability [1]: 1.07
fractional viability [2]: 1.2
fractional viability [3]: 0.793
fractional viability [4]: 1.12

N[C@H]1CC[C@H](N[C@@H]2C[C@H]2c2ccccc2)CC1
fractional viability [1]: 0.777
fractional viability [2]: 0.909
fractional viability [3]: 0.758
fractional viability [4]: 0.712

Cc1cc(OCc2nnc(SC3CCCC3)n2-c2cccnc2)ccc1-c1ccc(S(C)(=O)=O)cc1
fractional viability [1]: 0.545
fractional viability [2]: 0.46
fractional viability [3]: 0.0437
fractional viability [4]: 0.0922

CC(C)[C@H](O)C(=O)N[C@@H](C)C(=O)N[C@@H]1C(=O)N(C)CCc2ccccc21
fractional viability [1]: 1.04
fractional viability [2]: 1.25
fractional viability [3]: 0.949
fractional viability [4]: 1.15

Cc1ccc(S(=O)(=O)c2ccc([N+](=O)[O-])o2)cc1
fractional viability [1]: 0.0323
fractional viability [2]: 0.012
fractional viability [3]: 0.0126
fractional viability [4]: 0.00867

NC(=O)c1ccc(-c2nc(-c3ccccn3)c(-c3ccc4c(c3)OCO4)[nH]2)cc1
fractional viability [1]: 1.32
fractional viability [2]: 1.08
fractional viability [3]: 1.16
fractional viability [4]: 0.957

COc1ccccc1OCC(O)COC(N)=O (stereo not given) [Methocarbamol]
fractional viability [1]: 1.02
fractional viability [2]: 1.16
fractional viability [3]: 0.9
fractional viability [4]: 1

O=C(NC[C@H](O)CO)c1ccncc1Nc1ccc(I)cc1F
fractional viability [1]: 0.333
fractional viability [2]: 0.318
fractional viability [3]: 0.212
fractional viability [4]: 0.205

CCCSc1nc(N[C@@H]2C[C@H]2c2ccc(F)c(F)c2)c2nnn([C@@H]3C[C@H](OCCO)[C@@H](O)[C@H]3O)c2n1 [Ticagrelor]
fractional viability [1]: 0.944
fractional viability [2]: 1.12
fractional viability [3]: 0.492
fractional viability [4]: 0.903

CCN(CC)C(=S)SSC(=S)N(CC)CC [Disulfiram]
fractional viability [1]: 0.456
fractional viability [2]: 0.291
fractional viability [3]: 0.0708
fractional viability [4]: 0.0241

CC(=O)N1c2ccc(-c3ccc(C(=O)O)cc3)cc2[C@H](Nc2ccc(Cl)cc2)C[C@@H]1C
fractional viability [1]: 0.281
fractional viability [2]: 0.395
fractional viability [3]: 0.237
fractional viability [4]: 0.208

Cc1cc(Nc2ccc(NC(=O)c3ccc(Nc4ccnc5ccccc45)cc3)cc2)nc(N)n1
fractional viability [1]: 0.0197
fractional viability [2]: 0.0121
fractional viability [3]: 0.0121
fractional viability [4]: 0.00969

CNCc1ccc(C)c(NC(=O)c2ccc(Nc3nc(-c4ccccc4)c4ccccc4n3)cc2)c1
fractional viability [1]: 0.752
fractional viability [2]: 1.03
fractional viability [3]: 0.0487
fractional viability [4]: 0.0706

CC(=O)Nc1ccc(C(=O)Nc2ccccc2N)cc1 [CI994 (Tacedinaline)]
fractional viability [1]: 0.966
fractional viability [2]: 0.965
fractional viability [3]: 0.456
fractional viability [4]: 0.675
